Source: PubChem BioAssay (NCI)
“And” between values parts separate entries of the source, which are not always exact repeats. Equal entries are not always repeated. About 83,000 compounds went through this panel and 20% of them were active in at least one assay; those are over-represented in the sample as a whole.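 Interpretation: 100, growth as untreated; towards 0, rising growth inhibition; 0, no net growth; 0 to -100, cell death. Compounds scoring below 10 were considered active.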 The source made the active and inactive calls.

System: HT29 colon
Assay: NCI-60 one-dose screen, 48 h (100 = growth as untreated, 0 = no growth, -100 = all killed)
Settings: 10 µM unless noted
Method: Growth inhibition of the HT29 human tumor cell line is measured as a screen for anti-cancer activity. Cells are grown in 96 well plates and exposed to the test compound for 48 hours. Compounds are tested at a single concentration, which is 10^-5 M for most compounds. The reported endpoint is percent growth (GI% or GIPRCNT), where numbers from 0 - 100% represent growth inhibition, and numbers from -100% - 0 represent cell death. For example, a value of 40 represents 60% growth inhibition. A value of 0 means no net growth occurred over the course of the experiment. A value of -40 indicates 40% of cells at the beginning of the experiment died by the end of the experiment. A value of -100 means all cells are dead at the end of the experiment.
NCI-60 Human Tumor Cell Lines Screen was performed using the standard one-dose NCI protocol, which is described in more detail at https://dtp.cancer.gov/discovery_development/nci-60/default.htm.
Compounds with GIPRCNT values below 10 were considered active. Activity score was based on GIPRCNT using the following formula: […]
Score is 0 for GIPRCNT values of 100 or above, 50 for GIPRCNT values of 0, and 100 for GIPRCNT values of -100.

| SMILES | growth |
| --- | --- |
| C#CCOc1ccccc1C(OC(=O)c1ccccc1)C(=O)NC(C)(C)C(C)(C)C (stereo not given) | 74.6% (inactive) |
| CCOc1cccc(/C(N)=N/C(N)=N/c2nc3ccccc3s2)c1 | 106% (inactive) |
| COc1ccc(/C=N/NC(=O)c2c(N)nn(C)c2Nc2ccccc2)cc1 | 18.6% (inactive) |
| C/C=C/CC(C)C(O)[C@H](NC(=O)[C@@H]1CCCN1C(=O)[C@](C)(CC)NC(=O)CCCCCCCCC)C(=O)N[C@@](C)(CC)C(=O)N[C@@H](CCC(N)=O)C(=O)N[C@H](CCC(N)=O)C(=O)NC(C)(C)C(=O)NC(C)(C)C(=O)N[C@@H](CCC(N)=O)C(=O)N[C@H](CC(C)C)C(=O)N[C@H](CO)CC(C)C (stereo not given in full) | 89.8% (inactive) and -25% (active) |
| N#Cc1nc(-c2ccccc2)oc1N1CCC(C2(C(F)(F)F)N=N2)CC1 | 102% (inactive) |
| CCNCCOc1ccc(/C(=C(/CC)c2ccc(Cl)cc2)c2ccc(OCCCN(C)C)cc2)cc1 | -36.4% (active) |
| Cc1ccc(/C=N/Nc2nc(Nc3ccccc3)nc(Nc3ccc(S(N)(=O)=O)cc3)n2)cc1 | 54.8% (inactive) |
| CCOC(=O)C(=O)Nc1ccc2c(ccn2C(=O)c2cccc(F)c2)c1 | 101% (inactive) |
| COc1ccc2[nH]cc(/C=N/Nc3ccnc4cc(Cl)ccc34)c2c1 | -42.3% (active) |
| CNC(=O)c1cc(N2CCc3cc(NC(=O)Nc4ccc(N5CCN(C)CC5)c(C(F)(F)F)c4)ccc32)ccn1 | 21.8% (inactive) |
| CCN(CC)CCOc1ccc(C(=C(c2ccccc2)C2CCCC2)c2ccc(OCCN(CC)CC)cc2)cc1 | -5.44% (active) |
| O=C(CSc1nnc(-c2ccc(Cl)cc2)n1-c1ccccc1)Nc1ccc(Cl)cc1 | 62.6% (inactive) |
| Cn1cc(-c2nnc(N)nc2-c2c[nH]c3ccc(Br)cc23)c2cc(Br)ccc21 | 97.1% (inactive) |
| CC1(C)CC[C@]2(C(=O)O)CC[C@]3(C)C(=CC[C@@H]4[C@@]5(C)CC[C@H](NOCCCN)C(C)(C)[C@@H]5CC[C@]43C)[C@@H]2C1 | 74% (inactive) |
| CCOC(=O)c1cccc(NC2=C(Cl)C(=O)c3nc(C)ccc3C2=O)c1 | 116% (inactive) |
| O=C1[C@H]2Cc3c([nH]c4ccccc34)[C@H](c3ccc(Br)cc3)N2C(=O)CN1C1CCN(CC2CCCCC2)CC1 | 11% (inactive) |
| NC1C2CCC1CN(c1cnc(C(=O)Nc3cc(F)cc4cccnc34)cn1)C2 (stereo not given) | 22.7% (inactive) |
| OCC(Nc1ncnc2ccc(-c3cnc4cnccn34)cc12)c1ccccc1 (stereo not given) | 83.5% (inactive) |
| COc1ccccc1N1CCN(C2=C(Cl)C(=O)c3ncccc3C2=O)CC1 | 111% (inactive) |
| CCN(CC)S(=O)(=O)c1ccc(-c2nc(C(Cl)Cl)nc3cc(-c4ccc(F)cc4)nn23)cc1 | 4.77% (active) |

| SMILES | growth |
| --- | --- |
| COc1cc(C(=O)c2cc(C(C)=O)c3c(C)cccn23)cc(OC)c1OC | 103% (inactive) |
| CCOC(=O)c1cccc(NC2=C(Cl)C(=O)C(C)=C(C)C2=O)c1 | 110% (inactive) |
| CN1CCN(CC#CCn2c3c(c4ccccc42)C[C@]2(C)[C@H]4CC=C5[C@@H]6CC(C)(C)CC[C@]6(C(=O)N6CCOCC6)CC[C@@]5(C)[C@]4(C)CC[C@H]2C3(C)C)CC1 | 12.3% (inactive) |
| O=C(CCCCCCNC(=O)C(O)(O)C(F)(F)F)Nc1ncc(-c2ccccc2)s1 | 4.15% (active) |
| NC1[C@H]2CN(c3cnc(C(=O)Nc4cc(F)cc5cccnc45)cn3)C[C@@H]12 (stereo not given in full) | 26.9% (inactive) |
| CC1(C)C=Cc2cc(/C(N)=N/C(N)=N/c3nc4ccccc4s3)ccc2O1 | 95.1% (inactive) |
| CC1=C(C)C(=O)C(Nc2ccc(C)c(C)c2)=C(Br)C1=O | 107% (inactive) |
| C/C(=N/N)c1nnn(-c2ccc(Br)cc2)c1C | 106% (inactive) |
| Cc1ccc2c(n1)C(=O)C(Cl)=C(Nc1ccccc1C(=O)OC(C)(C)C)C2=O | 26.2% (inactive) |
| Clc1ccc2c(N/N=C/c3c[nH]c4ccccc34)ccnc2c1 | -72.3% (active) |
| O=C(Nc1ccc(N2CCOCC2)cc1)Nc1ccc2c(ccn2C(=O)c2cccc(F)c2)c1 | 76% (inactive) |
| CN1CCN(c2ccc(Nc3nc(NCCCNS(=O)(=O)c4cccc5ccccc45)c4sccc4n3)cc2)CC1 | -62.1% (active) |
| O=c1oc2ccc(-c3ccc(F)cc3F)cc2c(=O)n1-c1ccc(Br)cc1F | 109% (inactive) |
| NC(=O)n1c(=O)n(-c2cccc(C(F)(F)F)c2)c(=O)c2cc(-c3ccc(F)cc3F)ccc21 | 74.8% (inactive) |
| N#Cc1c(-c2cccs2)c(C#N)c(=O)n(Cc2nc3ccccc3[nH]2)c1N | -93% (active) |
| CCOC(=O)c1ccc(NC2=C(Cl)C(=O)c3nc(C)ccc3C2=O)cc1 | 71.5% (inactive) |
| O=c1c2ccccc2cc2n1CCN=C2c1ccccc1 | 104% (inactive) |
| COC(=O)N1CCN(CCNCc2ccc(NC(=O)c3ccc(C)c(C#Cc4cnc5cccnn45)c3)cc2C(F)(F)F)CC1 | 17.3% (inactive) |
| O=C(CCCCCCNC(=O)C(O)(O)C(F)(F)F)Nc1ncc(-c2ccc(Br)cc2)s1 | 1.78% (active) |
| COc1ccc2c(c1)c(-c1nnc(N)nc1-c1c[nH]c3ccc(F)cc13)cn2C | 11.1% (inactive) |
